BJeLR viability: BJeLR cell viability reduction | BJeLR fibroblasts viability, CellTiterGlo ATP luminescence, 48 h; HRASV12, hTERT and SV40 LT/ST transformed | viability loss activity score, % (test concentration not listed) | AID 2275 | actives 0.64% (n = 30,000); in the data active = viability loss activity score above about 50%; inconclusive = no clear call, values can overlap the other calls; inactive = below about 35%;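 also: higher score means fewer live cells and less ATP luminescence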
Shh pathway inh: blocks Sonic Hedgehog signaling | Shh-LIGHT2 Gli-luciferase reporter, 30 h | inhibition, % (concentration not given with the values) | actives 2.1% (n = 22,000) | AID 2313;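 active = mean inhibition across valid replicates above about 65%, limit read from the data; inconclusive = mean under the limit, yet half or more replicates past it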;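 also: pathway switched on by Shh-conditioned medium diluted 1 in 25 in low serum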
MITF inhib: inhibitors of MITF; TRPM1 promoter luciferase, luminescence, 24 h; inhibition, % (no concentration beside the values); actives 0.28% (n = 37,000); in the data active = inhibition above about 85%; inconclusive = no clear call, values can overlap the other calls; inactive = below about 68%;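 also: human melanocyte line stably carrying TRPM1 promoter luciferase reporter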
Numbers without * were called inactive; u = inconclusive; x = no result shown. This is one part of a sample in which hits are shown more often than they occur.

SMILES	BJeLR viability	Shh pathway inh	MITF inhib
CCCC(NS(=O)(=O)c1ccc(C)cc1)C(=O)O (stereo not drawn)	x	x	-12
O=C(NCCc1ccccc1)[C@@H](c1ccccc1)N1Cc2ccccc2C1=O	-2	x	x
CS(=O)CCNC(=O)Nc1ccc(Cl)c(Cl)c1 (stereo not drawn)	-5	x	x
Cc1nnc(SCC(=O)Nc2cccc(C(F)(F)F)c2)s1	x	x	-16
N#Cc1c(C(F)(F)F)cc(-c2cccs2)nc1S/C=C/C(=O)c1ccccc1	57*	-26	5
C[C@H](CO)N1C[C@H](C)[C@H](CN(C)Cc2ccc(Cl)c(Cl)c2)Oc2c(NS(=O)(=O)c3ccccc3)cccc2C1=O	7	82*	1
COC(=O)CSc1nc(C)nc2c1c(=O)n(C)c(=O)n2C	4	x	x
COc1ccc2c(c1)CCC1C2CCC2(C)C(=O)CCC12 (stereo not drawn)	-3	16	-36
C[C@H]1CN([C@@H](C)CO)C(=O)c2cccc(NC(=O)Nc3ccc(F)cc3)c2O[C@H]1CN(C)S(=O)(=O)c1ccc(F)cc1	-1	83*	-6
COc1ccc(NC(=O)Nc2cccc3c2O[C@@H](CN(C)S(=O)(=O)c2ccc(C)cc2)[C@@H](C)CN([C@H](C)CO)C3=O)cc1	-5	94*	-19
Cc1ccc(S(=O)(=O)NCCNc2nccc(C(F)(F)F)n2)cc1	-2	x	x
CCc1cccc(NC(=O)c2cc3cc4ccc(C)cc4nc3s2)c1	5	x	x
CNC(=O)COc1ccc(Nc2nnc(-c3ccc(OC)cc3)c3ccccc23)cc1	x	x	-12
CC(Oc1ccccc1-c1ccccc1)c1n[nH]c(=S)n1-c1ccccc1 (stereo not drawn)	0	69*	11
CC1=C(/C=C/C(C)=C/C=C/C(C)=C\C(=O)O)C(C)(C)CCC1	-8	82*	-118
COc1c(O[C@@H]2O[C@H](CO)[C@@H](O)[C@H](O)[C@H]2O)cc2c(c1OC)-c1ccc(SC)c(=O)cc1C(NC(C)=O)CC2 (stereo partly drawn)	-5	-68	2
C=C(C)C(=O)OC1CC(CO)CCC/C(CO)=C\C2OC(=O)C(=C)C21 (stereo not drawn)	x	71*	x
C[C@@H]1CN([C@@H](C)CO)C(=O)c2cc(NC(=O)c3ccncc3)ccc2O[C@H]1CN(C)Cc1ccc(-c2ccccc2)cc1	-1	x	7
O=C(/C=c1\[nH]c(=O)/c(=C/c2cccnc2)s1)c1ccc(Cl)cc1	8	x	x
CCCCN1C(=O)[C@H]2Cc3c([nH]c4ccccc34)[C@H](c3ccc(OC)cc3)N2C1=O	30	79*	-5
NNC(=O)c1cc2c(s1)-c1ccccc1CC2	-1	-64	-5
Cc1c(NC(=O)CCN2C(=S)NC(C)(C)CC2C)c(=O)n(-c2ccccc2)n1C (stereo not drawn)	-5	x	x
C[C@@H]1CN([C@@H](C)CO)C(=O)c2cc(NC(=O)Nc3ccc(F)cc3)ccc2O[C@H]1CN(C)C(=O)Nc1ccc(F)cc1	x	-1	-10
CCOC(=O)N1CCN(c2cc(C(F)(F)F)nc3c(Cl)cccc23)CC1	3	x	x
CC(C)CCOc1ccc(C(=O)C(CN2CCOCC2)c2ccccc2)cc1 (stereo not drawn)	78*	x	x
SMILES	BJeLR viability	Shh pathway inh	MITF inhib
O=C(/C=C/c1ccco1)N(Cc1cccs1)C1CCS(=O)(=O)C1 (stereo not drawn)	1	x	x
Cc1ccc(NC(=O)CSc2nc(-c3ccccc3)c(-c3ccccc3)[nH]2)c(C)c1	x	x	11
COC(=O)CSc1ccc2nnc(-c3ccc(OC)cc3)n2n1	-2	x	x
COc1ccc(NC(=O)N(C)C[C@H]2Oc3ccc(NS(=O)(=O)c4ccc(Cl)cc4)cc3CC(=O)N([C@@H](C)CO)C[C@H]2C)cc1	x	67*	-12
CCOC(=O)c1nn(-c2ccccc2)c(C#N)c1NC(=O)c1nn(CC)cc1Br	-1	66*	-12
C[C@]12CC[C@@H]3c4ccc(O)cc4CC[C@H]3[C@@H]1CC[C@@H]2O	-4	91*	24
Cc1ccc(-c2[nH]c3ccccc3c2SCCNC(=O)c2ccncc2)cc1	6	x	x
Cc1cccc(N2CCN(CCNC(=S)Nc3c(C)cccc3C)CC2)c1C	0	x	x
CC1Cc2nc(SC/C=C/c3ccccc3)n(C)c(=O)c2S1 (stereo not drawn)	-1	x	x
Cc1cc(C)cc(Sc2ccc3nnc(-c4ccccc4)n3n2)c1	-4	67*	55
CCOC(=O)c1c(NC(=O)c2nn(CC)cc2Br)c(C#N)nn1-c1ccccc1	x	x	6
CCOC(=O)c1sc2ncn(/N=C/c3ccc4c(c3)OCCO4)c(=O)c2c1C	3	x	x
C[C@H](CO)N1C[C@H](C)[C@H](CN(C)S(=O)(=O)c2ccc(Cl)cc2)Oc2c(NC(=O)c3ccncc3)cccc2C1=O	-1	111*	-10
Cc1c(Cl)cccc1NC(=O)CN(c1cccc(F)c1)S(C)(=O)=O	x	x	9
COc1c(C)c(O)c(C)c(O)c1C(=O)CCc1ccccc1	3	-23	5
Cc1ccnc(NC(=O)CCNS(=O)(=O)c2ccc3c(c2)c(=O)n(C)c(=O)n3C)c1	3	x	x
Oc1c(C(Nc2cccnc2)c2ccc(Cl)cc2)ccc2cccnc12 (stereo not drawn)	x	x	39
CCOC(=O)c1ccc(N2C(=O)C(C)C(Cc3cc(C)cc(C)c3)C2=O)cc1 (stereo not drawn)	-1	x	x
COc1cccc(-c2cc(C(F)(F)F)n3ncc(C(=O)N(C)CCc4ccccn4)c3n2)c1	-1	x	x
O=C(CSc1nc(SCC(=O)c2ccccc2)c2ccccc2n1)c1ccccc1	0	76*	5
COc1ccccc1CNc1nc2c(-c3cccc(C)c3)nnn2c2ccccc12	-2	x	x
CC(=O)[C@@]1(O)CCC2C3CCC4=CC(=O)CC[C@]4(C)C3CC[C@@]21C (stereo partly drawn)	-4	32	12
C[C@@H]1CN([C@H](C)CO)C(=O)Cc2cc(NC(=O)CCN3CCOCC3)ccc2O[C@H]1CN(C)Cc1ccc(-c2ccccc2)cc1	x	15	-26
OC(CN1CCN(c2cccc(Cl)c2)CC1)C(c1ccccc1)c1ccccc1 (stereo not drawn)	0	95*	9
CC(C)n1c2ccccc2c2nnc(SCCCC(=O)c3ccc(F)cc3)nc21	7	x	x
SMILES	BJeLR viability	Shh pathway inh	MITF inhib
C[C@@H]1CN([C@H](C)CO)C(=O)c2cccc(NC(=O)c3ccc(-c4nccs4)cc3)c2O[C@@H]1CN(C)Cc1ccc(Oc2ccccc2)cc1	9	71*	21
O=C1N/C(=N\O)S/C1=C/c1ccc(O)cc1	0	x	x
CCCN(CCC)C(=O)c1sc2nc(-c3ccccc3)cn2c1C	-1	x	x
CC1CC(=O)c2c(ccc3c2C(=O)c2c(O[C@@H]4O[C@@H](C)[C@H](O)[C@@H](O)[C@H]4O)cccc2C3=O)C1 (stereo partly drawn)	5	3	10
CC(=O)OCC1(C)CC2[C@]3(CO[C@@]24CCC2[C@@]5(C)CC[C@H](O[C@@H]6OC[C@@H](O)[C@H](O)[C@H]6O)[C@@](C)(CO)C5CC[C@@]2(C)[C@]4(C)C[C@H]3O)[C@@H](O)C1 (stereo partly drawn)	7	76*	7
C[C@H](CO)N1C[C@H](C)[C@@H](CN(C)C(=O)Nc2cccc3ccccc23)Oc2c(NC(=O)Nc3ccc(F)cc3)cccc2C1=O	-3	80*	0
FC(F)(F)COc1nc(N2CCCCC2)nc(N(c2ccccc2)c2ccccc2)n1	-10	x	x
CN(C)c1ccc(CNc2ccc3c(c2)ncn3-c2ccccc2)cc1	-2	x	x
Cn1c(SCc2ccc(C(F)(F)F)cc2)nnc1-c1ccc(OCC(F)(F)F)nc1	1	74*	26
C[C@@H]1CN([C@@H](C)CO)C(=O)c2cccc(NC(=O)c3ccc(-c4nccs4)cc3)c2O[C@H]1CN(C)Cc1ccc(Oc2ccccc2)cc1	-5	28	60

Screening results from PubChem BioAssay.
